Results filed as inconclusive are left out. Calls of active or inactive are those of the source. Calls come from the whole dose curve; as a rule, active = well fitted curve in the direction sought with a large enough effect; inconclusive = small, poorly fitted or top-dose-only effect, or another doubt; inactive = no such curve, though single readings can be large; an effect the other way counts as inactive or inconclusive.
How the values were obtained:
[1] = Quantitative High-Throughput drug screen in 47 multiple myeloma cell lines against the NCATS MIPE library collection: Karpas620_DSMZ cell viability assay (AID 1918959); note: nearly all actives have a fitted effect of over 30% in size
Summary of the method: (§1)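 CellTiter-Glo luminescence (ATP) after 48 h compound exposure, 37C/5% CO2; 500 cells/well; MIPE 4.0 approved/investigational drugs pinned in; DMSO = 100%, media only = 0% viability.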

[2] = Quantitative High-Throughput drug screen in 47 multiple myeloma cell lines against the NCATS MIPE library collection: KMM1_JCRB cell viability assay (AID 1918960); note: nearly all actives have a fitted effect of over 30% in size
Summary of the method: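 Here, 48 h treatment with MIPE 4.0 agents at 37 °C preceded an ATP luminescence read. Plating density was 500 cells per well.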

[3] = Quantitative High-Throughput drug screen in 47 multiple myeloma cell lines against the NCATS MIPE library collection: Karpas417_ECACC cell viability assay (AID 1918961); conditions: Karpas417 myeloma viability, CellTiter-Glo ATP luminescence, 48 h; viability (% of DMSO): at 45.8 µM (top of the series)
Summary of the method: (§2)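 Myeloma cells (500 per well) were exposed to MIPE 4.0 compounds by pin transfer and incubated 48 hours at 37C, 5% CO2. Viability was read as ATP by CellTiter-Glo luminescence, normalised to DMSO (100%) and media-only (0%) wells.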

[4] = Quantitative High-Throughput drug screen in 47 multiple myeloma cell lines against the NCATS MIPE library collection: KHM11_PLB cell viability assay (AID 1918962); note: nearly all actives have a fitted effect of over 35% in size
Summary of the method: as §1

[5] = Quantitative High-Throughput drug screen in 47 multiple myeloma cell lines against the NCATS MIPE library collection: JIM3_ECACC cell viability assay (AID 1918963; note: nearly all actives have a fitted effect of over 35% in size)
Summary of the method: as §1

[6] = Quantitative High-Throughput drug screen in 47 multiple myeloma cell lines against the NCATS MIPE library collection: JIM1_ECACC cell viability assay (AID 1918964)
Summary of the method: (§3)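 Primary qHTS used for cherry-picking: cells at 500/well, library compounds for 48 h (37C, 5% CO2), luminescent ATP assay.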

[7] = Quantitative High-Throughput drug screen in 47 multiple myeloma cell lines against the NCATS MIPE library collection: INA6_PLB cell viability assay (AID 1918965; note: nearly all actives have a fitted effect of over 55% in size)
Summary of the method: as §2

[8] = Quantitative High-Throughput drug screen in 47 multiple myeloma cell lines against the NCATS MIPE library collection: JJN3_DSMZ cell viability assay (AID 1918966; note: nearly all actives have a fitted effect of over 50% in size)
Summary of the method: as §3

[9] = Quantitative High-Throughput drug screen in 47 multiple myeloma cell lines against the NCATS MIPE library collection: H1112_PLB cell viability assay (AID 1918967; note: nearly all actives have a fitted effect of over 30% in size)
Summary of the method: as §3

[10] = Quantitative High-Throughput drug screen in 47 multiple myeloma cell lines against the NCATS MIPE library collection: Karpas25_ECACC cell viability assay (AID 1918968; note: nearly all actives have a fitted effect of over 35% in size)
Summary of the method: as §3

[11] = Quantitative High-Throughput drug screen in 47 multiple myeloma cell lines against the NCATS MIPE library collection: KMS27_JCRB cell viability assay (AID 1918970); conditions: KMS27 myeloma cells, CellTiter-Glo ATP viability, 48 h; viability (% of DMSO): at 45.8 µM (top of the series); note: nearly all actives have a fitted effect of over 30% in size
Summary of the method: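 Each line is seeded at 500 cells per well and treated with library compounds for 48 hours under 37 °C, 5% CO2. CellTiter-Glo is then added for 5 min at room temperature before median relative luminescence is recorded.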

[12] = Quantitative High-Throughput drug screen in 47 multiple myeloma cell lines against the NCATS MIPE library collection: KMS12BM_JCRB cell viability assay (AID 1918971); note: nearly all actives have a fitted effect of over 35% in size
Summary of the method: (§4)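 Inhibition of cell viability is measured here. Each line was plated at 500 cells per well, treated with MIPE 4.0 drugs, kept 48 hours at 37C, then assayed for ATP content by CellTiter-Glo luminescence.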

[13] = Quantitative High-Throughput drug screen in 47 multiple myeloma cell lines against the NCATS MIPE library collection: KMS12PE_JCRB cell viability assay (AID 1918972); note: nearly all actives have a fitted effect of over 30% in size
Summary of the method: as §2

[14] = Quantitative High-Throughput drug screen in 47 multiple myeloma cell lines against the NCATS MIPE library collection: KMS20_JCRB cell viability assay (AID 1918973); note: nearly all actives have a fitted effect of over 45% in size
Summary of the method: as §3

[15] = Quantitative High-Throughput drug screen in 47 multiple myeloma cell lines against the NCATS MIPE library collection: KMS26_JCRB cell viability assay (AID 1918975); note: nearly all actives have a fitted effect of over 45% in size
Summary of the method: as §4

[16] = Quantitative High-Throughput drug screen in 47 multiple myeloma cell lines against the NCATS MIPE library collection: MMM1_PLB cell viability assay (AID 1918976); note: nearly all actives have a fitted effect of over 35% in size
Summary of the method: (§5)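 Myeloma cells (500/well) treated with MIPE 4.0 compounds for 48 h at 37 °C, 5% CO2. Viability read as ATP via CellTiter-Glo luminescence after 5 min at RT; DMSO-only wells = 100%, media-only = 0% viability.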

[17] = Quantitative High-Throughput drug screen in 47 multiple myeloma cell lines against the NCATS MIPE library collection: MOLP8_DSMZ cell viability assay (AID 1918977); note: nearly all actives have a fitted effect of over 45% in size
Summary of the method: as §5

[18] = Quantitative High-Throughput drug screen in 47 multiple myeloma cell lines against the NCATS MIPE library collection: NCIH929_DSMZ cell viability assay (AID 1918978); note: nearly all actives have a fitted effect of over 35% in size
Summary of the method: as §5

[19] = Quantitative High-Throughput drug screen in 47 multiple myeloma cell lines against the NCATS MIPE library collection: OCIMY1_PLB cell viability assay (AID 1918979); note: nearly all actives have a fitted effect of over 35% in size
Summary of the method: as §5

[20] = Quantitative High-Throughput drug screen in 47 multiple myeloma cell lines against the NCATS MIPE library collection: KMS21BM_JCRB cell viability assay (AID 1918974); conditions: ATP luminescence, 48 h; viability: at 45.8 µM (top of the series)
Summary of the method: as §3

Measured: Potency
Potency is the fitted concentration of half-maximal effect.

COc1cccc2c1C(=O)c1c(O)c3c(c(O)c1C2=O)C[C@@](O)(C(C)=O)C[C@H]3O[C@H]1C[C@H](N)[C@H](O)[C@H](C)O1
active: [1] 0.0662 µM | [2] 0.0743 µM | [3] 0.0469 µM | [4] 0.235 µM | [5] 0.0935 µM | [6] 0.0743 µM | [7] 0.0332 µM | [8] 0.105 µM | [9] 0.209 µM | [10] 0.0372 µM | [11] 0.0372 µM | [12] 0.0662 µM | [13] 0.0662 µM | [14] 0.0526 µM | [15] 0.296 µM | [16] 0.166 µM | [17] 0.132 µM | [18] 0.0469 µM | [19] 0.332 µM

CCN(CC)CCNC(=O)c1c(C)[nH]c(C=C2C(=O)Nc3ccc(F)cc32)c1C
active: [1] 4.81 µM | [2] 3.82 µM | [3] 0.136 µM | [4] 1.08 µM | [5] 2.15 µM | [6] 0.481 µM | [9] 6.79 µM | [10] 1.36 µM | [11] 1.36 µM | [13] 1.36 µM | [14] 0.855 µM | [15] 17.1 µM | [16] 6.79 µM | [18] 0.96 µM | [19] 13.6 µM

CC(=O)[C@]1(O)Cc2c(O)c3c(c(O)c2[C@@H](O[C@H]2C[C@H](N)[C@@H](O)[C@H](C)O2)C1)C(=O)c1ccccc1C3=O
active: [1] 2.09 µM | [2] 2.35 µM | [3] 2.35 µM | [4] 0.296 µM | [5] 0.264 µM | [6] 1.18 µM | [7] 0.0935 µM | [8] 0.209 µM | [9] 0.187 µM | [11] 1.18 µM | [12] 0.235 µM | [13] 2.09 µM | [14] 0.105 µM | [15] 0.264 µM | [16] 0.148 µM | [17] 0.132 µM | [18] 0.166 µM

NC(=O)Nc1sc(-c2ccc(F)cc2)cc1C(N)=O
active: [1] 1.48 µM | [2] 0.209 µM | [3] 0.0743 µM | [4] 0.833 µM | [5] 4.69 µM | [6] 0.0743 µM | [7] 0.332 µM | [8] 0.418 µM | [10] 0.418 µM | [12] 4.18 µM | [13] 0.935 µM | [14] 1.66 µM | [15] 2.96 µM | [17] 13.2 µM | [18] 0.0209 µM

COc1cc(C(=O)NC2CCN(C)CC2)ccc1Nc1ncc2c(n1)N(C1CCCC1)CCC(=O)N2C(C)C
active: [1] 23.5 µM | [2] 16.6 µM | [3] 13.2 µM | [4] 14.8 µM | [5] 20.9 µM | [6] 5.9 µM | [7] 3.72 µM | [8] 8.33 µM | [9] 23.5 µM | [10] 20.9 µM | [11] 5.9 µM | [13] 13.2 µM | [14] 16.6 µM | [20] 3.72 µM | [18] 10.5 µM

NC(=O)Nc1cc(-c2ccc(CN3CCOCC3)cc2)sc1C(N)=O
active: [1] 6.62 µM | [2] 4.18 µM | [3] 0.0833 µM | [4] 0.935 µM | [5] 4.69 µM | [6] 1.48 µM | [7] 1.05 µM | [8] 1.18 µM | [9] 5.26 µM | [10] 1.32 µM | [12] 20.9 µM | [13] 1.18 µM | [14] 2.64 µM | [16] 6.62 µM | [17] 14.8 µM | [18] 2.64 µM

Nc1ncn([C@@H]2O[C@H](CO)[C@@H](O)[C@@H]2O)c(=O)n1
active: [1] 4.69 µM | [2] 1.18 µM | [3] 9.35 µM | [4] 14.8 µM | [5] 4.69 µM | [6] 1.48 µM | [7] 1.18 µM | [8] 11.8 µM | [9] 18.7 µM | [10] 3.32 µM | [11] 9.35 µM | [12] 8.33 µM | [13] 1.32 µM | [15] 13.2 µM | [18] 3.72 µM

CC(=O)ON=C1C(c2c(O)[nH]c3cc(Br)ccc23)=Nc2ccccc21
active: [1] 4.69 µM | [2] 5.9 µM | [3] 5.26 µM | [4] 13.2 µM | [5] 2.96 µM | [6] 3.72 µM | [7] 0.935 µM | [8] 20.9 µM | [10] 2.64 µM | [11] 6.62 µM | [12] 14.8 µM | [13] 1.48 µM | [17] 13.2 µM | [18] 2.09 µM | [19] 26.4 µM

Cn1cc(C2=C(c3c4n(c5ccccc35)CCC(CN)C4)C(=O)NC2=O)c2ccccc21 (centres undefined)
active: [1] 9.35 µM | [2] 13.2 µM | [3] 9.35 µM | [4] 7.43 µM | [5] 10.5 µM | [6] 8.33 µM | [7] 3.72 µM | [9] 7.43 µM | [11] 8.33 µM | [12] 14.8 µM | [13] 8.33 µM | [16] 20.9 µM | [17] 13.2 µM | [18] 7.43 µM | [19] 20.9 µM

COc1ccc(S(=O)(=O)Nc2cc(-c3c(O)ccc4ccccc34)c(O)c3ccccc23)cc1
active: [1] 1.66 µM | [2] 8.33 µM | [3] 1.66 µM | [4] 14.8 µM | [5] 9.35 µM | [6] 3.32 µM | [7] 2.96 µM | [9] 9.35 µM | [10] 5.26 µM | [11] 14.8 µM | [14] 9.35 µM | [20] 18.7 µM | [15] 14.8 µM | [16] 16.6 µM | [17] 7.43 µM | [18] 3.32 µM | [19] 10.5 µM
